An excerpt weighted towards active compounds, which were near 7.8% of everything screened.
sEH act: increases human soluble epoxide hydrolase activity. P34913. purified human sEH enzymatic activity, activator screen. activation, % at 2 µM. hit rate 0.04% among 91,000. AID 717; in the data active means activation above about 37%
Target sequence (P34913 whole entry, looked up): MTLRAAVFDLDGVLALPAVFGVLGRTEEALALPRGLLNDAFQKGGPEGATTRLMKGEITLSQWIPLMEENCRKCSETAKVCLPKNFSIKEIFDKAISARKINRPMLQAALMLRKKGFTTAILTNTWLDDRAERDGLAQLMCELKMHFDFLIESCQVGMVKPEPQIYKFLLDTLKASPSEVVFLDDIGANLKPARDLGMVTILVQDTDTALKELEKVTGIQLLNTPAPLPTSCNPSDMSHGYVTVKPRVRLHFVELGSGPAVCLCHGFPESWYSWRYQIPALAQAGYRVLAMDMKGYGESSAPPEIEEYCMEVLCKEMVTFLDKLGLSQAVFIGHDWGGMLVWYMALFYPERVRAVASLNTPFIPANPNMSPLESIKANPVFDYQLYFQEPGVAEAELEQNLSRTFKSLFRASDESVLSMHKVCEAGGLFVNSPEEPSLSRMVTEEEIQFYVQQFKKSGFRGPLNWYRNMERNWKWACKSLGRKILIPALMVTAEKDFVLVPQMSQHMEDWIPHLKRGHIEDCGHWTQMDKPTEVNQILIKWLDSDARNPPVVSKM
Cav32 inh: human Cav3.2 channel inhibition, primary screen. B-score at 10 µM. hit rate 4% among 100,000. Cav3.2-expressing cells, Fluo-4 calcium fluorescence FDSS; stronger effect = lower value. O95180;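 active means single-dose well whose peak fluorescence ratio is a statistical outlier from its plate by either plate-standardised score or position-corrected B-score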
PostGolgi ctrl: growth of the yeast control strain, post-Golgi counter-screen; inhibition, % at 10 µM; hit rate 5% among 98,000; efflux-deficient yeast background strain, growth absorbance A615, 16 h
sEH inh: inhibitors of human soluble epoxide hydrolase | recombinant human sEH enzymatic activity assay | inhibition, % at 2 µM | P34913 | hit rate 0.34% among 91,000; in the data active means inhibition above about 80%
PostGolgi yeast: growth inhibition of a yeast mutant, post-Golgi transport screen; post-Golgi transport phenotypic cell assay; inhibition, % at 10 µM; hit rate 0.9% among 98,000; AID 739;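 further: yeast cells grown in 1536-well plates; yeast grown about 18 h at 30C before absorbance read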
* = called active by the depositor; x = no result shown. Unless noted, no stated cut-off is given here; in the data, active means inhibition above about 30%; inactive means the rest.

SMILES | sEH act | Cav32 inh | PostGolgi ctrl | sEH inh | PostGolgi yeast
O=C(C(Sc1ccccc1)c1ccccc1)N1CCN(c2ccccc2F)CC1 (stereo not given) | 6 | -4* | 16 | -6 | 5
COc1ccccc1CNC(=O)c1c(N)n(CCCN2CCOCC2)c2nc3ccccc3nc12 | 117* | x | 20 | -108 | 12
Cc1cc(/C=C(/C#N)c2cccc(F)c2)c(C)n1-c1cccnc1 | x | -2.2 | 37* | x | -2
COc1ccc(OC)c(Nc2cc(-c3ccccc3)nc(N)n2)c1 | -2 | -4.5* | 6 | 3 | -6
Nc1nonc1C(=O)NCCNCc1cc(Br)ccc1OCc1ccccc1F | 11 | -6.9* | 7 | -11 | 3
COc1ccc(O)c(C(=O)CC(=O)c2ccc(F)cc2)c1 | 0 | -3.5 | 35* | 0 | 33*
CC(C)OC(=O)c1nnn(-c2nonc2N)c1CN1CCc2ccccc2C1 | 0 | -1.9 | 47* | 1 | 1
O=C(Cn1nc(C(F)(F)F)c2c1CCC2)NCc1ccc(Cl)cc1 | 9 | -4.5* | x | -4 | x
O=C(NC1CCCCC1)N1CCN(C(c2ccccc2)c2ccccc2)CC1 | -1 | -1.3 | 16 | 4 | -2
CCCOC(=O)c1ccc(Oc2c(-c3ccc(O)cc3O)n[nH]c2C)cc1 | -7 | -3 | 38* | 4 | 1
Cn1c(=O)c2c(nc(NC3CCCCC3)n2CC(=O)C23CC4CC(CC(C4)C2)C3)n(C)c1=O | 8 | -5.8* | 10 | -5 | 0
O=c1oc(-c2cccnc2)nc2ccccc12 | -8 | -0.014 | 4 | 10 | -4
Cc1cc(C(=O)N[C@H](c2ccccc2)[C@@]2(C)C[C@@H]2[C@@H](C)C(=O)Nc2ccc3ccccc3c2)no1 | x | -0.034 | x | x | x
Cc1ccc(C(=O)Nc2ccccc2Oc2ccccc2)cc1[N+](=O)[O-] | -2 | -4.1* | 34* | 7 | -9
Cn1c(COc2ccccc2)nnc1SCC(=O)c1cccc([N+](=O)[O-])c1 | 6 | -0.14 | -1 | -4 | 0
Cc1nc2ccc(NS(=O)(=O)c3c(C)c(C)cc(C)c3C)cc2s1 | -6 | -2 | 36* | 4 | 10
Cn1cccc1Cc1nnc(SCC(=O)NC2CCCC2)n1-c1ccc(F)cc1 | 4 | 1.1 | 4 | 0 | 8
CCN1CCc2c(C#N)c(NCc3ccccc3)nc(N(CC)CC)c2C1 | 6 | -4.2* | 5 | -7 | -2
Cc1nnc(-c2cccc(Br)c2)c2cn(-c3cccc(Br)c3)nc12 | 3 | -0.5 | 19 | -3 | 7
O=C(Cn1ncc2c1-c1ccccc1OC2)N(Cc1ccco1)C1CCCCC1 | -2 | -2.3 | 32* | 4 | 1
CCC1C(=O)Nc2nc(-c3ccccc3)c(-c3ccccc3)n2N=C1C (stereo not given) | -3 | -3 | 42* | 1 | -2
Cc1cccc(C(=O)CC(=O)c2cc(Cl)ccc2O)c1 | 3 | -2.1 | 64* | -4 | 50*
CSc1ncccc1C(=O)OCc1ccccc1 | 8 | -1 | -4 | -6 | -8
Cn1c(CNc2nc(-c3ccccc3)cs2)nnc1SCC(=O)N1CCc2ccccc21 | -9 | -4.6* | -1 | 14 | -10
COc1ccc(CN2CN=C(Nc3nc4ccccc4s3)NC2)cc1 | -3 | 0.96 | 2 | 2 | 0
SMILES | sEH act | Cav32 inh | PostGolgi ctrl | sEH inh | PostGolgi yeast
CC(=O)COc1ncn(-c2ccccc2)n1 | 11 | -4.4* | 0 | -10 | 10
CCn1c(CNc2ccccc2Cl)nnc1SCC(=O)OC1CCCCC1 | 10 | -4.5* | 17 | -9 | 0
Cc1cc(C)c(C#N)c(SCC2COc3ccccc3O2)n1 (stereo not given) | -9 | -4.7 | 21 | 9 | 5
CCN1C(=O)N[C@@H](CCc2ccccc2)[C@@H](C(=O)OC)[C@H]1C | x | -2.6 | x | x | x
COc1cccc(COc2ccccc2C2Nc3ccc(Br)cc3C(=O)N2NC(=O)c2ccncc2)c1 (stereo not given) | 2 | x | 24 | -1 | -9
CCCOc1ccc(Cn2c(=O)oc3ccc(C)cc32)cc1OC | -7 | -1.7 | x | 6 | x
COc1ccc(S(=O)(=O)NCCSC(C)(C)C)c(Cl)c1Cl | 3 | -3.3 | 31* | -1 | 1
C/C(CC(=O)NCc1ccco1)=N\NC(=O)Cc1ccc(Cl)cc1 | 1 | -0.77 | 0 | 2 | -11
COc1ccc(-c2c3c(=O)n(C)c(=O)n(C)c3cn2C2CCCCC2)cc1 | 0 | -1.2 | 41* | 3 | -18
CCn1c(SCC(=O)Nc2cc(C)on2)nnc1-c1c[nH]c2ccccc12 | x | -0.45 | x | x | x
NC(=O)CC(NC(=O)c1ccccc1)c1ccc(NCCc2ccc(Cl)cc2)c([N+](=O)[O-])c1 (stereo not given) | x | 0.0016 | x | x | x
COc1ccc2nc(NC(=O)CN(c3ccc(C)cc3)S(=O)(=O)c3c(C)nn(C)c3C)sc2c1 | x | -3.1 | 50* | x | -4
CCCCCCOc1ccc(-c2ccc(C#N)cn2)cc1 | 18 | -0.17 | 20 | -14 | -4
COC(=O)C1CSC(C(=O)OC)N1C(=O)Nc1c(C)cccc1C (stereo not given) | 2 | 0.078 | 38* | -1 | -5
O=C(Cn1nc(C(F)(F)F)c2c1CCC2)Nc1ccccc1C(F)(F)F | -18 | -2 | x | 18 | x
Cc1ccc(-c2nn(CC(=O)O)c(=O)c3ccccc23)cc1 | 10 | -0.039 | x | -8 | x
Cc1ccc(C)c(NC(=O)C2C(c3ccccc3)C2(Cl)Cl)c1 (stereo not given) | 4 | -4.6* | 17 | -4 | -9
CCS(=O)(=O)/N=C(\N)c1ccccc1 | 2 | x | -7 | -2 | 25
C=CCSc1nnc(NC(=O)c2cccc(S(=O)(=O)N3CCOCC3)c2)s1 | -18 | -0.12 | -4 | 16 | 3
COc1ccc(S(=O)(=O)NCc2ccccn2)cc1 | -12 | 0.83 | -6 | 11 | -6
O=C(Nc1nnc(CCS(=O)(=O)c2ccc(Br)cc2)s1)c1ccc([N+](=O)[O-])cc1 | -12 | 0.87 | -3 | 13 | -1
Cc1nnc(SCCC(=O)Nc2nc(-c3ccccc3)ns2)s1 | -2 | -5* | 5 | 4 | -17
Cc1cc(C)nc(SCc2nnc(SCC(=O)Nc3nc(-c4ccccc4)cs3)n2-c2ccccc2)n1 | 15 | -8.4* | -9 | -17 | -8
C=CCNC(=O)c1c2c(nc3ccccc13)-c1ccccc1CC2 | -4 | -1.3 | -2 | 5 | 2
CC(Sc1nnc(-c2cccs2)n1Cc1ccccc1)C(=O)NCc1ccc2c(c1)OCO2 (stereo not given) | -13 | -4.4* | 11 | 10 | -5
SMILES | sEH act | Cav32 inh | PostGolgi ctrl | sEH inh | PostGolgi yeast
CCOc1ccccc1NC1=C(Cl)C(=O)N(Cc2ccccc2)C1=O | 0 | -1.9 | 33* | 2 | 12
CCOC(=O)c1ccc(N=c2sc(C(=O)OC)cc(=O)n2Cc2ccco2)cc1 | x | -1.3 | 57* | x | 1
Cc1nn(C)c(Oc2cccc(Cl)c2)c1C(=O)Nc1ccc(F)cc1 | 25 | 0.16 | -5 | -22 | 2
Cc1ccc(N2C(=O)N(CC(=O)NCc3ccc(Cl)cc3)C(=O)C2C)cc1 (stereo not given) | x | -5.2* | 17 | x | 5
CCOc1ccccc1C1N(c2ccc(OC)cc2)C(=O)C2CCCN21 (stereo not given) | 4 | -1.5 | 34* | -4 | -2
CC(c1cccs1)N(C(=O)Nc1ccccc1)C1CCCCC1 (stereo not given) | -15 | -2.4 | 27 | 14 | 1
CCc1nccn1S(=O)(=O)c1ccc(Br)cc1Br | x | -1.2 | 2 | x | -2
N#Cc1c(Cc2cccc3ccccc23)nn(CCO)c1N | x | 0.43 | x | x | x
COC(=O)c1ccc2nc(C3CCCCC3)c3c(c2c1)CCC3 | x | 0.11 | x | x | x
